One may read the inhibition as the change of the read-out against control, counted positive when it falls.

The values below come from ChEMBL document CHEMBL1961873, “Compounds: GSK PKIS; Assays: Nanosyn kinase panel” (2012).

The target of test [1] is T1, Serine/threonine-protein kinase D2 (Homo sapiens) (UniProt Q9BZL6).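 Further: mean value of PRKD2 inhibition, from the GSK PKIS screening panel.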
T1 sequence (whole entry): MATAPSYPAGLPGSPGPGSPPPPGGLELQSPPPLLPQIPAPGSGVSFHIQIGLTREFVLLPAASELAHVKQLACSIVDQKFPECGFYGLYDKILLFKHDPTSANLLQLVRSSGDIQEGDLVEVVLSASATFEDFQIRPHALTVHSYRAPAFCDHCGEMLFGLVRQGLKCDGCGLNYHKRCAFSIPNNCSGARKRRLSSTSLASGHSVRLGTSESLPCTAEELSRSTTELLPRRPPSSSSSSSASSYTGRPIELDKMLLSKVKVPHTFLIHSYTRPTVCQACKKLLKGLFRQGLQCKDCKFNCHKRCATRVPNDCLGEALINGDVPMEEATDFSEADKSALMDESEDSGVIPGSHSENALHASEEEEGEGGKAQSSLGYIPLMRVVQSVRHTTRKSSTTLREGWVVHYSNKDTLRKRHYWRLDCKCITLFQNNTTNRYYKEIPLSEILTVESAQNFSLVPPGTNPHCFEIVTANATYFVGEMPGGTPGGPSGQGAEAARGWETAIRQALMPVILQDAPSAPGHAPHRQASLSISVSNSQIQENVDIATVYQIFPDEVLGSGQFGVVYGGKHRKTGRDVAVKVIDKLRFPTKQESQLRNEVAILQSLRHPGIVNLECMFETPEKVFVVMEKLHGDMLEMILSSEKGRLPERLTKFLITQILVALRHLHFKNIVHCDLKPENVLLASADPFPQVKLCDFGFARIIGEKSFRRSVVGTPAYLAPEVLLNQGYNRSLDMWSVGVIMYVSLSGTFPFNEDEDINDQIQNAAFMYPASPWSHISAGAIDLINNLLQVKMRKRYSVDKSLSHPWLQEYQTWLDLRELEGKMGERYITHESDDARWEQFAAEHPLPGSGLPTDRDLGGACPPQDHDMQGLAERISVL
The following applies: at 1 µM.

For test [2], the target named is T2, Serine/threonine-protein kinase D3 (Homo sapiens) (UniProt O94806).
T2 sequence (whole entry): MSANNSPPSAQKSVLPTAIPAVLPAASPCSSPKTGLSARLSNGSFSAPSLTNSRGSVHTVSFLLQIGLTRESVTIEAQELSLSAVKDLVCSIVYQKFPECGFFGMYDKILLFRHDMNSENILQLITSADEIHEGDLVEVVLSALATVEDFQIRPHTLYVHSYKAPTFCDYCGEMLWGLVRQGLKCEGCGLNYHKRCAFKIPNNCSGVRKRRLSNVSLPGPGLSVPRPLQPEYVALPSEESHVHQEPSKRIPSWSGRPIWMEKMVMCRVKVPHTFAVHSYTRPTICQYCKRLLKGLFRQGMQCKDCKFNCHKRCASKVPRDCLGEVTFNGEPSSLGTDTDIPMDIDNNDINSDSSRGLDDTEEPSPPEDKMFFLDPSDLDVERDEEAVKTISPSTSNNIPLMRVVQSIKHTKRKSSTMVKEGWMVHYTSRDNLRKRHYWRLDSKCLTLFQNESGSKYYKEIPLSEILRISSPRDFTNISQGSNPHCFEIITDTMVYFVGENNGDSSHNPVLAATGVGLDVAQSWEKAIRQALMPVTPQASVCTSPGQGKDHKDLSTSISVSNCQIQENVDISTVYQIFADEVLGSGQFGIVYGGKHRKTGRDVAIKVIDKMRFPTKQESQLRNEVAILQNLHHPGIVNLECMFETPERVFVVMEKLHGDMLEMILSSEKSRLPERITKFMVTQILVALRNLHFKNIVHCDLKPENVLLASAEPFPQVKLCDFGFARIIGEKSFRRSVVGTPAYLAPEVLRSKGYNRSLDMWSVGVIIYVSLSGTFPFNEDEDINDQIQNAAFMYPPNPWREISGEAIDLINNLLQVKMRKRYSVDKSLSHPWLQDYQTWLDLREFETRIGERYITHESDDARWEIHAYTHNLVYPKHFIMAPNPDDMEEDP
To be noted: at 0.1 µM.

Test [3] addresses T2, Serine/threonine-protein kinase D3 (Homo sapiens). To be noted: at 1 µM.
Test [4] has as its target T3, cGMP-dependent protein kinase 1 (Homo sapiens) (UniProt Q13976).
T3 sequence (whole entry): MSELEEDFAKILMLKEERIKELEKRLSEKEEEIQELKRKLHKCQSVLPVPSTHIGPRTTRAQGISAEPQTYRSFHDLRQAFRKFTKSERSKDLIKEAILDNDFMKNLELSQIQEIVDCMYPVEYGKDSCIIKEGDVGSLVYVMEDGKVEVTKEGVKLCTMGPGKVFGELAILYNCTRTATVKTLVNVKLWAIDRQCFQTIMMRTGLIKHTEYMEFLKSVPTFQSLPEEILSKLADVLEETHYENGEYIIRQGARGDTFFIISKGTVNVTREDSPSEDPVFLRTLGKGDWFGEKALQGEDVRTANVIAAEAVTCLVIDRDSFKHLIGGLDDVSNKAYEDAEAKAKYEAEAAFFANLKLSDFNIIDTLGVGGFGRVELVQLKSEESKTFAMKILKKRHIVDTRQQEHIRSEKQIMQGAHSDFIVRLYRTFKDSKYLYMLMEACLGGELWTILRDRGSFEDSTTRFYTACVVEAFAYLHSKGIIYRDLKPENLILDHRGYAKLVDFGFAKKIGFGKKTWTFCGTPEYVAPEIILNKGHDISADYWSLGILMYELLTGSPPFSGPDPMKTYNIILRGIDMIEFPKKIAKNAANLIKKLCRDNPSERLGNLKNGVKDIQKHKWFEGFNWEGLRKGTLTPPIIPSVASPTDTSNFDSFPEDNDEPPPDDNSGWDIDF
The following applies: at 0.1 µM.

In test [5] the target is T3, cGMP-dependent protein kinase 1 (Homo sapiens). To be noted: at 1 µM.
Test [6] addresses T4, cGMP-dependent protein kinase 2 (Homo sapiens) (UniProt Q13237).
T4 sequence (whole entry): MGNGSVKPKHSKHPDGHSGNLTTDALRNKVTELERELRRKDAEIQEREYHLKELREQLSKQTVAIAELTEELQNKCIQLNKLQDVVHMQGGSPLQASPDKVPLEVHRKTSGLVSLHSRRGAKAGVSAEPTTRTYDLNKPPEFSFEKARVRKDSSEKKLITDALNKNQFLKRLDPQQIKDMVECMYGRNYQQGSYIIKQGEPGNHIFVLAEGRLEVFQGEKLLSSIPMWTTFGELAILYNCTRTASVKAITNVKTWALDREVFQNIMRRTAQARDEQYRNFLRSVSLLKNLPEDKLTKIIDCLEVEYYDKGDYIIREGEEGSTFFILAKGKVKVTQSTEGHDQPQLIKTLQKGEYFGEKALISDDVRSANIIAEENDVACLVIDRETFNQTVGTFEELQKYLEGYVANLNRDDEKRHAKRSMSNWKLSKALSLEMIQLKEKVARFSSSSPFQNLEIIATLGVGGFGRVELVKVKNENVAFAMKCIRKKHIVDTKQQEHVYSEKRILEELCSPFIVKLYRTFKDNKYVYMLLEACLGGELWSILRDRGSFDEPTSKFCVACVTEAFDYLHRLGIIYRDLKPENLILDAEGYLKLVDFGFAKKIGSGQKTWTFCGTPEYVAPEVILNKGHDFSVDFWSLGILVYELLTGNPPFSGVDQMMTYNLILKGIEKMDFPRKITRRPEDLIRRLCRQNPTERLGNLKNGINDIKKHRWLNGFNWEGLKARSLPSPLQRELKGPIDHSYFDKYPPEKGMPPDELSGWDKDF
The following applies: at 0.1 µM.

For test [7], the target named is T4, cGMP-dependent protein kinase 2 (Homo sapiens). To be noted: at 1 µM.
Test [8] addresses T5, cAMP-dependent protein kinase catalytic subunit PRKX (Homo sapiens) (UniProt P51817).
T5 sequence (whole entry): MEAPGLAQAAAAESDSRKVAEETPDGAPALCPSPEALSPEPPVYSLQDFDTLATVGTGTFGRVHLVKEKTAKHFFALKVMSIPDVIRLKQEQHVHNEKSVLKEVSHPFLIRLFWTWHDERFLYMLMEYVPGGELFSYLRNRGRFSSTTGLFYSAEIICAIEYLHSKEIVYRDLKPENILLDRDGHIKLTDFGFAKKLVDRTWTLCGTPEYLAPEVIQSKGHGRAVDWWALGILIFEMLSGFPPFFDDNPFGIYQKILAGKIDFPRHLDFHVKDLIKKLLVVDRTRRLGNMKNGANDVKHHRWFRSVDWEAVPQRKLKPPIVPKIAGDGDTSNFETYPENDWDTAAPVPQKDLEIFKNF
To be noted: at 0.1 µM.

The target of test [9] is T5, cAMP-dependent protein kinase catalytic subunit PRKX (Homo sapiens). To be noted: at 1 µM.
Test [10] concerns the target Rho-associated protein kinase 1 (Homo sapiens) (UniProt Q13464). To be noted: at 0.1 µM.
The target is the same in test [11]. The following applies: at 1 µM.
For test [12], the target named is Rho-associated protein kinase 2 (Homo sapiens) (UniProt O75116). The following applies: at 0.1 µM.
Rho-associated protein kinase 2 (Homo sapiens), sequence (O75116 whole entry, looked up): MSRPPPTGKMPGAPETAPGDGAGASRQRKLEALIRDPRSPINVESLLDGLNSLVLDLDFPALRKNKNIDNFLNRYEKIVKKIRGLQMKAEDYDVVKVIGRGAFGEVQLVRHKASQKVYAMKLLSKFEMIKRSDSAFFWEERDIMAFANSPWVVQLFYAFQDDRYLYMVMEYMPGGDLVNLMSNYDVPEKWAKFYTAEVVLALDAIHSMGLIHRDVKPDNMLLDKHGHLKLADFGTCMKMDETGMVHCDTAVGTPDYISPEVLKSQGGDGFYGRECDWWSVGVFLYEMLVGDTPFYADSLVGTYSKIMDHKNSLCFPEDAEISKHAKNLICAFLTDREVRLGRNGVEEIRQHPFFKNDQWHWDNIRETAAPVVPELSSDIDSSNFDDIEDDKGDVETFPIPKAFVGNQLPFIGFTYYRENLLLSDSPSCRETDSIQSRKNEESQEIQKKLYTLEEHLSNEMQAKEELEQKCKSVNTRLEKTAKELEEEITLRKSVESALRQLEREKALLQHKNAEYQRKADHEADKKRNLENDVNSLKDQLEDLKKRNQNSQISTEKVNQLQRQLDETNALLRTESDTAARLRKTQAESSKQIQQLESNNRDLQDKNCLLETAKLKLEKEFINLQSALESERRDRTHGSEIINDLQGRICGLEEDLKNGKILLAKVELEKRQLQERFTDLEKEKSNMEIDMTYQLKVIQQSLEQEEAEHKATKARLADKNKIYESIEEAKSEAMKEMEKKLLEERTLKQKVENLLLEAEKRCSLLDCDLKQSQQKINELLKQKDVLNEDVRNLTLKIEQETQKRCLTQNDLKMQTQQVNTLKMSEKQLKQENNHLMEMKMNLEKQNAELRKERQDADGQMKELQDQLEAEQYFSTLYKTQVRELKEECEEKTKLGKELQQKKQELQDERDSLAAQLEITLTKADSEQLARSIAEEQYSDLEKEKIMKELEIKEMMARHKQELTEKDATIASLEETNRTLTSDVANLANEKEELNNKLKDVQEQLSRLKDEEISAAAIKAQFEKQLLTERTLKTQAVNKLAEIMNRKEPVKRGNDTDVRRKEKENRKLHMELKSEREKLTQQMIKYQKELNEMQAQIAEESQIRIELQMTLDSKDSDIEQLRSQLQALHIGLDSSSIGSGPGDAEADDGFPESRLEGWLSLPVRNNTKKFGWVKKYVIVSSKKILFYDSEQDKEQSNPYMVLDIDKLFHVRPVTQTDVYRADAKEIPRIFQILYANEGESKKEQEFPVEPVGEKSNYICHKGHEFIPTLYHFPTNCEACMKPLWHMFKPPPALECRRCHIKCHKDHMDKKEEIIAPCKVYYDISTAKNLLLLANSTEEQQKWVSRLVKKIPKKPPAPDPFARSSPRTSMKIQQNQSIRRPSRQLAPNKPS
Test [13] shares this target. To be noted: at 1 µM.
The target of test [14] is Ribosomal protein S6 kinase alpha-1 (Homo sapiens) (UniProt Q15418). To be noted: at 0.1 µM.
Ribosomal protein S6 kinase alpha-1 (Homo sapiens), sequence (Q15418 whole entry): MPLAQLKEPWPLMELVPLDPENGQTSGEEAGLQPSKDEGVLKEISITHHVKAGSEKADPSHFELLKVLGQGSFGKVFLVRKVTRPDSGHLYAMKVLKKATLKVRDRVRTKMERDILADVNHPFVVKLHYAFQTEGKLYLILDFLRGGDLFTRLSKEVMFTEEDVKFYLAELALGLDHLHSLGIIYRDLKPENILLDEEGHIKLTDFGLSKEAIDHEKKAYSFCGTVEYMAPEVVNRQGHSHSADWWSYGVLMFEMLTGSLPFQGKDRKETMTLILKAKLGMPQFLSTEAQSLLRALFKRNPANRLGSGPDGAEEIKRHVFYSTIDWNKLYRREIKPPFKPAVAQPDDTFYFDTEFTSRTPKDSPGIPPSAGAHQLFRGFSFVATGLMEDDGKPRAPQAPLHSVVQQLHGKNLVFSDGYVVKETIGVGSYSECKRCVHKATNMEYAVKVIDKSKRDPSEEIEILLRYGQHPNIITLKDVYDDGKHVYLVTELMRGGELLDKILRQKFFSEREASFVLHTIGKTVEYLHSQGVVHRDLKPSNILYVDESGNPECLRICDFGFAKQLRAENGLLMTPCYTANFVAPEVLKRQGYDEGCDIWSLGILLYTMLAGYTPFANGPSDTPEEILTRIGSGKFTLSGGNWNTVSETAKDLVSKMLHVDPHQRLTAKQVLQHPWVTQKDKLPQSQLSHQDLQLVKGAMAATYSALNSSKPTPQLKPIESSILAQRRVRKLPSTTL
The target is the same in test [15]. To be noted: at 1 µM.
Test [16] has as its target Ribosomal protein S6 kinase alpha-3 (Homo sapiens) (UniProt P51812). The following applies: at 0.1 µM.
For test [17] the target is unchanged. The following applies: at 1 µM.
Test [18] addresses Ribosomal protein S6 kinase alpha-2 (Homo sapiens) (UniProt Q15349). To be noted: at 0.1 µM.
For test [19] the target is unchanged. The following applies: at 1 µM.
For test [20], the target named is Ribosomal protein S6 kinase alpha-6 (Homo sapiens) (UniProt Q9UK32). The following applies: at 0.1 µM.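 Further: reported value is the mean inhibition of RSK4, from the GSK PKIS kinase inhibitor screen.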

Ribosomal protein S6 kinase alpha-2 (Homo sapiens), sequence (Q15349 whole entry): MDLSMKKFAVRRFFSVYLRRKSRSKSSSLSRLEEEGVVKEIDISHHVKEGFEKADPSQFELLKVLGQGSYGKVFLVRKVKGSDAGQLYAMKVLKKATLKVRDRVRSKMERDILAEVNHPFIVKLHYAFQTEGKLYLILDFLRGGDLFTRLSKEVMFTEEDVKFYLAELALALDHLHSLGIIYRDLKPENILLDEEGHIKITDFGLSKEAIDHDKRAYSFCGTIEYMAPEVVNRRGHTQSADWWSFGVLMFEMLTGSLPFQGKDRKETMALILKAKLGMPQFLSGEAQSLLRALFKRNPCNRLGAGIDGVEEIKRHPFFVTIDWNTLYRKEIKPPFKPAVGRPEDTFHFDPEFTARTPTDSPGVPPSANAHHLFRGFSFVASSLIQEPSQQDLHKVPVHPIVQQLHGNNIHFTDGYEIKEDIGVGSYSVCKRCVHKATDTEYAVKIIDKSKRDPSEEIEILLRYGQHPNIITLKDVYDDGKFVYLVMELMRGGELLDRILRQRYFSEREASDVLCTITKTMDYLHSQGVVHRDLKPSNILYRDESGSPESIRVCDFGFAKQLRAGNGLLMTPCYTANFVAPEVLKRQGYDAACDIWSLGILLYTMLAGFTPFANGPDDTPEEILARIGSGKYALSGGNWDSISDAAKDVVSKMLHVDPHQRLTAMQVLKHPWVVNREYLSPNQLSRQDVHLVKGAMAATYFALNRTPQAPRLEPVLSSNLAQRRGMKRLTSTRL
Ribosomal protein S6 kinase alpha-3 (Homo sapiens), sequence (P51812 whole entry): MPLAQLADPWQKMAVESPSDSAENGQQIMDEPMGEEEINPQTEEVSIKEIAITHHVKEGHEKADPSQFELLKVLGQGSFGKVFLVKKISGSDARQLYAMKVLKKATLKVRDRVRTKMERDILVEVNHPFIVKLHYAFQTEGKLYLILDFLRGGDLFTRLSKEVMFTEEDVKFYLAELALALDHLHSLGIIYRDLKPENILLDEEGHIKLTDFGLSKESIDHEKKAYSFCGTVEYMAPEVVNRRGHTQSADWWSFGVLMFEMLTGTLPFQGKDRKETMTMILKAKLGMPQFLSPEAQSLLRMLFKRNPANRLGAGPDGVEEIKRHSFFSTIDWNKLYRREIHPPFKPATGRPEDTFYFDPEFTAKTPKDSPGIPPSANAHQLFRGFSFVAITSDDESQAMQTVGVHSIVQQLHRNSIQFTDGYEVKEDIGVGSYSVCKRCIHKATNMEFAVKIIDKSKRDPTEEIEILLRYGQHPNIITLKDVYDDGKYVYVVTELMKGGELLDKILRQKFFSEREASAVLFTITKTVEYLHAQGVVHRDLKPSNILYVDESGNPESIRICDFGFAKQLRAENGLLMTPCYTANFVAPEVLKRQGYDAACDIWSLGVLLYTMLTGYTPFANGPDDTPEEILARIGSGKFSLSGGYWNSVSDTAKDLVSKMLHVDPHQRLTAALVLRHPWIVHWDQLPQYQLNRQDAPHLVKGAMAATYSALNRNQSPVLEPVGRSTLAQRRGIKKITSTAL
Rho-associated protein kinase 1 (Homo sapiens), sequence (Q13464 2-1354 limits assumed): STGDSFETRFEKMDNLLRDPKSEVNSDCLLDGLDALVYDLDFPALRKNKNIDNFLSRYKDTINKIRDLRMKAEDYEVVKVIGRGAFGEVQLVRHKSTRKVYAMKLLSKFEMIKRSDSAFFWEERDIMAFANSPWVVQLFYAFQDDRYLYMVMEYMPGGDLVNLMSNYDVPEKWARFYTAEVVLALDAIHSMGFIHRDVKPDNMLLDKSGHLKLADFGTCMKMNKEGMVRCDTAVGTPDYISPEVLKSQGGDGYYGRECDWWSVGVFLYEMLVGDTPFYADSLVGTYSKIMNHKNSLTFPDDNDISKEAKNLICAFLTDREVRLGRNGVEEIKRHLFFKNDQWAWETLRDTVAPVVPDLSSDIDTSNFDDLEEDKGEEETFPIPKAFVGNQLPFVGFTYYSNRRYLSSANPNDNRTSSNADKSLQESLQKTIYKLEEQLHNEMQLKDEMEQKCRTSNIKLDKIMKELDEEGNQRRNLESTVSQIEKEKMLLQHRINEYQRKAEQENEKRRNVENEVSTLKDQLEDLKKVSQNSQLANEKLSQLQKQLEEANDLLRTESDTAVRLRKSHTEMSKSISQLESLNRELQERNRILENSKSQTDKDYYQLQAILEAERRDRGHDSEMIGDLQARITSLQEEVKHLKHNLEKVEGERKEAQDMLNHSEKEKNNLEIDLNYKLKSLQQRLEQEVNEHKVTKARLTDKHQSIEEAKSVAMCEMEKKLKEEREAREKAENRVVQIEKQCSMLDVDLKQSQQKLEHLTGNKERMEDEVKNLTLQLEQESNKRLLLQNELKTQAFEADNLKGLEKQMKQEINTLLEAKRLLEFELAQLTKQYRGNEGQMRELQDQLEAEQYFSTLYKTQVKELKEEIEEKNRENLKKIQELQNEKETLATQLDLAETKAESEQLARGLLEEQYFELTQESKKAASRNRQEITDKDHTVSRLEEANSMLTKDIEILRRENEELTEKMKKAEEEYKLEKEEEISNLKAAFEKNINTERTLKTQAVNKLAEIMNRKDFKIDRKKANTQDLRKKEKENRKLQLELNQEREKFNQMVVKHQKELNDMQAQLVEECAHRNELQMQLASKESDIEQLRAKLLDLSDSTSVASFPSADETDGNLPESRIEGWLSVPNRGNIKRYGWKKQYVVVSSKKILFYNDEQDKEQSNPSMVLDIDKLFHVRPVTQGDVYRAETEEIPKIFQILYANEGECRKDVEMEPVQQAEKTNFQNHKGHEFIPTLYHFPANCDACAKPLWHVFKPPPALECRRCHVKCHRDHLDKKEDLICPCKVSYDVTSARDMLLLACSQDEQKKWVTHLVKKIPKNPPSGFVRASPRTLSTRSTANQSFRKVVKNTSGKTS

Consider `Nc1ncnc2occ(-c3ccc(NC(=O)Nc4cc(C(F)(F)F)cc(C(F)(F)F)c4)cc3)c12`, for which the inhibition in test [1] worked out at 1.29%; in [2] it was 1.47%; in [3] it was 1.15%; in test [4] it was 1.23%; in test [5], 1.54%; in test [6], 0.73%. Moreover, the inhibition in test [7] is 1.97%; in test [8], -0.03%; in test [9], -3.64%; in [10], 6.3%; in test [11], 41.1%; in test [12], 20.3%. Moreover, the inhibition was 71.6% in test [13]; 3.14% in [14]; 41.1% in [15]; 0.64% in test [16]; 9.39% in [17]; 6.07% in test [18]. Also, the inhibition in test [19] was 38.8%; in test [20] it was 0.65%.

As for `COc1ccc(-c2coc3ncnc(N)c23)cc1`, the inhibition in [1] turned out to be 6.47%; in test [2] it was 4.56%; in [3], 7.56%; in test [4], 2.84%; in [5] it was 3.68%; in test [6], 2.51%. Further, the inhibition in test [7] was 3.93%; in [8] it was 1.76%; in test [9], 1.11%; in [10], 3.01%; in test [11] it was 3.53%; in test [12], 3.52%. For the same molecule, the inhibition is 1.94% in test [13]; 1.72% in test [14]; 0.94% in test [15]; 1.05% in test [16]; 1.66% in test [17]; 2.4% in test [18]. In addition, the inhibition worked out at 2.21% in [19] and 1.93% in test [20].

`O=C1NC(=O)C(N2CCc3ccccc32)=C1c1ccc(Cl)cc1`: the inhibition was determined as 4.56% in [1]; 5.53% in test [2]; 6.02% in test [3]; 3.3% in test [4]; 4.19% in test [5]; 2.11% in test [6]. For the same molecule, the inhibition is 4.33% in test [7]; 1.91% in test [8]; 0.77% in [9]; 1.88% in test [10]; 2.06% in [11]; 2.69% in test [12]. In addition, the inhibition in test [13] worked out at 1.72%; in test [14], 1.94%; in [15], 0.4%; in test [16], 2.23%; in [17], 1.24%; in [18], 2.52%. Moreover, the inhibition in test [19] is 2.25%; in [20] it was 2.11%.
